Screening data as filed in PubChem BioAssay.
Pf growth 96h = P. falciparum growth inhibition at 96 hour, primary screen for plastid delayed-death inhibitors | P. falciparum luciferase reporter growth, 96 h | Potency, µM (titrated, usually from 28.7 µM), actives largely listed as inhibitors | 6.9% of 320,000 active
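P. falciparum expressing integrated firefly luciferase, in erythrocytes at 2% hematocrit, 0.05% parasitemia, incubated with compounds 96 h at 37 C, 5% CO2. Growth inhibition read as loss of luminescence; two-generation exposure targets delayed-death apicoplast inhibitors.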
Shiga inhibitor = inhibitors of Shiga toxin in Vero cells | inhibition, % at 38.7 µM | Vero cells, Shiga toxin protein synthesis inhibition reporter | AID 2315 | 9.2% of 290,000 active; in the data active = inhibition mostly above about 28%, no sharp cut-off; inactive = mostly below about 43%
AMA1-RON2 inh = disrupts binding of P. falciparum AMA1 to RON2; AlphaScreen AMA1-biotinylated RON2 peptide binding; Potency, µM (highest dose often 58.2 µM), most hits filed as inhibitors; 0.2% of 360,000 active; AID 720542; note: nearly all actives have a fitted effect of over 45% in size
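AMA1 (3D7) with his tag at 25 nM final met compounds first, then biotinylated RON2 peptide at 25 nM; detection used donor plus acceptor beads, 10 µg/mL apiece, read by AlphaScreen after 30 min at room temperature.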
Pf growth 48h = inhibits P. falciparum growth in the first generation, 48 h. P. falciparum luciferase growth in erythrocytes, 48 h. 5.9% of 310,000 active. Potency, µM (top dose mostly 28.7 µM), actives largely listed as inhibitors. AID 504832
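Compounds are pin-transferred into medium, infected erythrocytes (2% hematocrit, 0.1% parasitemia final) are added, and plates sit one parasite generation at 37 C in 5% CO2. Detection reagent is then added and luminescence measured.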
SARS PLpro yeast = SARS-CoV PLP inhibition in yeast; Potency, µM (titrated, usually from 32.9 µM), hits mostly activators; 0.19% of 330,000 active; AID 485353; S. cerevisiae expressing SARS-CoV PLpro, growth rescue; calls by dose curve; note: nearly all actives have a fitted effect of over 55% in size
CHX counter = affects cycloheximide protein synthesis inhibition readout, counter-screen. cell reporter, cycloheximide protein synthesis inhibition counterscreen. max response, %. 12% of 300,000 active; in the data active = max response mostly above about 13%, no sharp cut-off; inactive = mostly below about 14%; note: read at 38.3 µM for the half of the compounds with a filed dose
Hits are given with their value; i = inactive; ? = inconclusive; nt = no result shown; + = active, no number; [ ] = another dose, or the depositor's remark. Sampled rows, rich in hits. Any-hit rate of the full collection: about 19%. Unless noted, calls come from the whole dose curve; as a rule, active = well fitted curve in the direction sought with a large enough effect; inconclusive = small, poorly fitted or top-dose-only effect, or another doubt; inactive = no such curve, though single readings can be large; an effect the other way counts as inactive or inconclusive.

SMILES	Pf growth 96h	Shiga inhibitor	AMA1-RON2 inh	Pf growth 48h	SARS PLpro yeast	CHX counter
CCN(CC)C(=O)c1sc(NC(=O)c2ccoc2C)c(C(=O)OC)c1C	i	i	i	i	i	i
C=CCNC(=O)c1ccncc1	?	i	i	i	i	i
O=C(CN(c1ccccc1)S(=O)(=O)c1ccccc1[N+](=O)[O-])NN=C1CCCCCCC1	i	i	i	?	i	i
Cc1ccc(S(=O)(=O)C[C@@H]2OC[C@H](C)N2S(=O)(=O)c2ccc(C)cc2)cc1	nt	nt	i	nt	nt	nt
Cn1nc(-c2ccc(Cl)cc2)cc1NC(=O)CCCC(=O)O	i	i	i	i	i	i
CC(C)c1ccc(/C=C/C2=NNC(=O)CC2)cc1	i	84.8	i	i	i	32.5
Clc1cccc(-c2nc3c4ccccc4ccn3c2Cc2ccsc2)c1	nt	nt	i	nt	nt	nt
CC(=O)Nc1ccc(SCC(=O)N(C)C2CCS(=O)(=O)C2)cc1 (stereo not given)	i	i	i	i	i	i
CNC(=O)COC(=O)c1ccccc1Nc1ccccc1	i	118	i	i	i	17
C#CCNC(=O)C1=C[C@@H](C2CC2)[C@H](CCCO)[C@@H](OCC)O1	i	i	i	i	i	i
Cc1nnsc1C(=O)NC1CCCc2c1cnn2-c1ccc(C(C)(C)C)cc1 (stereo not given)	?	i	i	?	i	i
COC(=O)Cn1ncc(N(C)Cc2ccccc2)c(Cl)c1=O	i	72	i	i	i	41
COc1ccc(C(=O)Nc2c(-c3cccs3)c(=O)c3ccccc3n2C)cc1	i	i	i	i	i	i
O=C(CSc1nnc(SCc2ccc(Cl)cc2)s1)N/N=C/c1ccc(Cl)cc1Cl	i	55	i	i	i	33
CC(c1ccco1)N(C(=O)c1cccc(Br)c1)c1ccccn1 (stereo not given)	i	i	i	i	i	i
Cc1ccccc1C(=O)OCC(=O)NCc1ccco1	nt	nt	i	nt	i	nt
CCOc1ccc(NC(=O)CN2C(=O)C3CCCN3C2=O)cc1 (stereo not given)	?	+	i	i	i	15
COC(=O)[C@H](CC(C)C)NS(=O)(=O)N(Cc1ccccc1)[C@@H](CC(C)C)C(=O)OC	?	nt	i	8.3µM	i	nt
CCOC(=O)Cc1cnc(NC(=O)c2ccccc2)s1	nt	91	i	i	i	53
COc1ccc(CC(=O)n2nc(-c3ccc(Cl)cc3)nc2NCc2ccco2)cc1	i	i	i	i	i	23
CCOC(=O)c1c(NC(=O)COC(=O)c2ccccc2NC)sc(C(=O)N(C)C)c1C	5.2µM	i	i	?	i	i
O=C(CC1CC2CCC1C2)NCc1cccs1 (stereo not given)	i	i	i	i	i	15
O=[N+]([O-])c1ccc(-c2cn(-c3ccccc3F)c(=S)[nH]2)cc1	?	131	i	i	i	42
CN=C(Nc1ccc(Cl)cc1)c1cccc(C(F)(F)F)c1	i	i	i	i	i	i
Cc1nc(-c2ccncc2)nc(NCCNc2ccc(C(F)(F)F)cn2)c1Cl	2.3µM	i	i	3.7µM	i	i
SMILES	Pf growth 96h	Shiga inhibitor	AMA1-RON2 inh	Pf growth 48h	SARS PLpro yeast	CHX counter
CCOc1ccc(NC(=S)NC(=O)c2ccco2)cc1	i	85	i	i	i	62
CCCCOC(=O)Cn1c(=O)c2c(nc3n2CCCCN3c2ccc(C)cc2)n(C)c1=O	i	i	i	7.4µM	i	i
N#Cc1ncn(C2OC(CO)C(O)C2O)c1N (stereo not given)	nt	nt	i	nt	nt	nt
NC(=O)COC(=O)c1ccccc1Nc1ccc(SC(F)F)cc1	i	i	i	i	i	14
Cc1ccc(C(=O)OC(C)C(=O)NC(C)CCc2ccccc2)o1 (stereo not given)	i	nt	i	i	i	nt
CCOc1ccccc1N(CC)C(=O)c1ccc2c(=O)n3c(nc2c1)CCCCC3	11.7µM	i	i	?	i	i
CN(C)CCCN(C(=O)c1cc(-c2cccs2)nc2ccccc12)c1nc2ccc(F)cc2s1	2.1µM	i	?	3.3µM	i	i
COc1ccc(NC(=S)N2CCN(Cc3ccccc3)CC2)cc1	?	i	i	i	i	i
COc1ccccc1Nc1nc(-c2sc(NC(=O)c3cccc(Cl)c3)nc2C)cs1	9.3µM	i	nt	?	i	14
Cc1ccc(/C=N/Nc2ccc(F)cc2F)s1	?	91	i	nt	i	37
CN1CCSc2ccc(C(=O)NCc3cccc(F)c3)cc21	9.3µM	i	i	i	i	13
Cc1ccc(Nc2ncnc3c2cnn3C)cc1	?	60.7	i	i	i	27.2
CCCOC1CCCN(Cc2nc(-c3ccc(C(=O)OC)cc3)no2)C1 (stereo not given)	i	i	i	i	i	i
